From PubChem BioAssay
ALOX15B inhib: 15-hLO-2 (ALOX15B) enzyme inhibition. purified 15hLO-2, xylenol orange hydroperoxide absorbance. Potency, µM (highest dose often 57.1 µM), without a hit: top-dose activity change, negative = inhibition, actives largely listed as inhibitors. actives 0.56% (n = 110,000); also: potency is read from the fitted curve at half-maximal effect; nearly all actives have a fitted effect of over 60% in size
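Screening format was qHTS against 50 nM purified 15hLO-2 in Hepes pH 7.5 with detergent. Activity follows hydroperoxide formation from 45 uM arachidonic acid, measured as 573:405 nm absorbance ratio of the ferric-xylenol orange complex.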
IMPase Li inh: membrane-permeable IMPase blocker, potentiated with lithium; actives 0.35% (n = 210,000); CHO-M1 cells, IP1 TR-FRET (IP-One), carbachol + lithium; Potency, µM (top dose mostly 59.4 µM), for inactives: top-dose activity, negative = IMPase inhibition, most hits filed as inhibitors; AID 1457;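 also: IP1 builds up when IMPase is blocked and the TR-FRET signal falls; potency is read from the fitted curve at half-maximal effect; plate controls were basal vehicle for no effect and high inhibitor control for full effect; nearly all actives have a fitted effect of over 50% in size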
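Readout is a homogeneous TR-FRET IP1 immunoassay (Ex 320, Em 665 and 620), where raised cytosolic IP1 lowers signal. Cells were CHO-M1 treated 30 min at 37C with test compounds plus a little lithium; AC50 values came from Hill-equation fitting.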
PNC inhibitor: perinucleolar compartment assembly inhibition; AID 2417; actives 3.1% (n = 140,000); PC3M PTB-GFP, PNC prevalence imaging, 16 h; active compounds read low; activity change (PNC), negative = inhibition, % at 10 µM;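 active = readout at or below -70, meaning at least 70% loss of cells showing the perinucleolar compartment, a nuclear body marking cancer cells; inconclusive = readout between -30 and a set limit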;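 also: plate controls were DMSO wells for no effect and camptothecin positive control wells for full effect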
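Read-out is percentage of cells bearing a perinucleolar compartment, from automated 20x imaging of fixed, Hoechst-stained PC3M PTB-GFP cells. Cells were seeded 4 h, then exposed 16 h to compound (23 nl of library stock) in duplicate plates.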
HPGD inh: inhibitors of human 15-hydroxyprostaglandin dehydrogenase (HPGD); Potency, µM, for inactives: at the highest dose activity change, negative = inhibition, actives largely listed as inhibitors; actives 4.3% (n = 150,000); P15428; purified HPGD, NADH fluorescence kinetic, PGE2 substrate; active = well fitted inhibition curve with a large enough effect, not every such curve was filed as active; inconclusive = small, poorly fitted or top-dose-only effect, or another doubt; inactive = no such curve, though single readings can be large or run the other way; also: potency is read from the fitted curve at half-maximal effect
Target sequence (P15428 whole entry, looked up): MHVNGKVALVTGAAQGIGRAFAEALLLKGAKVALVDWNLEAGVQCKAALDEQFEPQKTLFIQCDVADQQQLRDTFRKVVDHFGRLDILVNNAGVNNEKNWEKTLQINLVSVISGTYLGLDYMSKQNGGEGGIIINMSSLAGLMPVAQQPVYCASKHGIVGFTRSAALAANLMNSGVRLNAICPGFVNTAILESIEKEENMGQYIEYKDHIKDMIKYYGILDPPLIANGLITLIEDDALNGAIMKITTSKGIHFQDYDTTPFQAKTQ
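20 nM HPGD preincubated 15 min at room temperature with compound in 50 mM Tris-HCl pH 8, 0.01% Tween 20. Started with 1 mM NAD+ and 30 uM prostaglandin E2; NADH fluorescence (360/450 nm) read 5 times over 30-s intervals, last minus first.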
ALOX12 inhib: blocks human 12-lipoxygenase activity; P18054; purified 12-hLO, xylenol orange hydroperoxide absorbance; Potency, µM (doses to about 57.1 µM), without a hit: at the top dose activity change, negative = inhibition, most hits filed as inhibitors; actives 0.12% (n = 150,000); AID 1452; also: potency is read from the fitted curve at half-maximal effect; nearly all actives have a fitted effect of over 55% in size
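Purified human 12hLO (150 nM final) was preincubated with compounds for 15 min at room temperature in 25 mM Hepes pH 7.0, 0.01% Triton X-100, then reacted with 40 uM arachidonic acid for 30 min. Hydroperoxide was detected with ferrous iron/xylenol orange.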
IMPase inh: IMPase inhibition in cells; 120,000 tested, under 10 active; AID 901; inhibition (IP1 accumulation), % at 46.1 µM; CHO-M1 cells, IP1 accumulation, HTRF TR-FRET ratio; P97697; active = well fitted curve in the direction sought with a large enough effect in the signal ratio, not every such curve was filed as active; inconclusive = small, poorly fitted or top-dose-only effect, or a change in a side signal; inactive = no such curve, though single readings can be large or run the other way; the % refers to the signal ratio;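 also: cells stimulated with carbachol in lithium chloride buffer; plate controls were DMSO basal wells for no effect and reference inhibitor wells for full effect; higher means more IMPase inhibition seen as more IP1 and lower FRET ratio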
Target sequence (P97697 whole entry, looked up): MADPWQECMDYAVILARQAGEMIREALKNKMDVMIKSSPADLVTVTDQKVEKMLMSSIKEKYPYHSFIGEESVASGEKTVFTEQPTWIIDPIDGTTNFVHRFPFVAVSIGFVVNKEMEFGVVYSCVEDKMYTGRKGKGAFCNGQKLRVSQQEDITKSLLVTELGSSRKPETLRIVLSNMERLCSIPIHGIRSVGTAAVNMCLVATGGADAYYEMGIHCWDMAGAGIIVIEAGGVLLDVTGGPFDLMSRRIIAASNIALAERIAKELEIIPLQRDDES
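Seeded CHO-M1 cells were dosed with compound at up to 46 uM, stimulated with carbachol for 30 min, then lysed in IP-One detection reagents. Higher IP1 lowers the TR-FRET signal.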
Numbers without * were called inactive; ? = inconclusive; · = no result given; [ ] = another dose, or the depositor's remark. In the library only some 5.3% were active in any assay of this set; here they are far more common. Unless noted, calls follow the shape of the dose curve; as a rule, active = well fitted curve in the direction sought with a large enough effect; inconclusive = small, poorly fitted or top-dose-only effect, or another doubt; inactive = no such curve, though single readings can be large; an effect the other way counts as inactive or inconclusive. Unless noted, % is scaled to controls: 0 for no effect and ±100 for the full control effect.

SMILES | ALOX15B inhib | IMPase Li inh | PNC inhibitor | HPGD inh | ALOX12 inhib | IMPase inh
N#Cc1c(N)[nH]c(=S)c(C#N)c1-c1ccccc1 | ? | 13µM* | 16 | -24% | -11% | ?
Cc1cccc(N2C(=O)CCC2=O)n1 | · | -7% | -21 | 0% | -5% | ·
CC(=O)Nc1cccc(NC(=O)c2cc(-c3cccnc3)nc3ccc(Cl)cc23)c1 | · | 12% | · | · | · | ·
COc1ccc(OCCSc2nc(N)cc(N)n2)cc1 | 11% | 50%[38.3 µM] | 8 | 25µM* | 6% | 8
O=C(c1cc([N+](=O)[O-])cc([N+](=O)[O-])c1)N1CCOCC1 | · | 5% | -8 | -7% | 4% | 3
COc1ccc(CCNC(=S)Nc2ccc(C)cc2C)cc1 | · | -3% | -18 | 1% | ? | ·
CC(C)(C)c1csc(NC(=O)CSc2nc3ccccc3c(=O)[nH]2)n1 | 2% | -8%[38.3 µM] | 20 | ? | -6% | 4
N#CC(C#N)=C1C=CC=CN1/C(=C\c1ccco1)C(=O)c1ccc(-c2ccccc2)cc1 | · | 21% | -11 | -26% | -4% | 23
CC(=O)c1ccc(N2C(=O)[C@@H]3C(C(=O)CCN4C(=O)c5ccccc5C4=O)=NN[C@@H]3C2=O)cc1 | · | -4% | -108* | -23% | -2% | ·
c1ccc(-c2nnc3sc(-c4ccncc4)nn23)cc1 | -4% | 31%[38.3 µM] | 18 | -14% | -2% | 3
COc1ccc(CCNC(=O)CSc2nc3ccccc3o2)cc1 | -1% | 5%[38.3 µM] | ? | -6% | 2% | -5
CC(=O)c1cc(C#N)c(N2CCCC2)nc1C | · | 7% | · | · | · | ·
Cc1ccc(OCc2nnc(SCC(=O)Nc3cccc4ccccc34)n2-c2ccccc2)cc1 | · | 26% | -119* | -11% | -10% | 11
O=C1Nc2ccccc2/C1=C\c1cccn1-c1ccc(OC(F)(F)F)cc1 | -17% | 5% | 36 | -2% | -2% | -5
CCOc1c(Cl)cc(C(=O)Nc2ccccc2C(=O)O)cc1Cl | -1% | -8%[38.3 µM] | 110 | 14µM* | 2% | 5
Cc1cc(C)c(S(=O)(=O)N2CCN(Cc3ccc4c(c3)OCO4)CC2)cc1C | · | · | · | · | · | -12
OCCN1CCN(C(=S)c2ccc(Br)cc2)CC1 | 3% | 6%[38.3 µM] | 46 | -9% | 2% | 0
Cc1ccc(-n2[nH]c(=O)c3cccnc32)cc1 | -17% | 25%[38.3 µM] | 36 | 16µM* | 4% | 11
COc1cccc(-n2nnnc2S(C)(=O)=O)c1 | -25% | 28%[38.3 µM] | ? | 20µM* | -6% | 9
FC(F)(F)c1cnc(Oc2ccc(-c3nnco3)cc2)c(Cl)c1 | -7% | 22%[38.3 µM] | -30 | 11µM* | -9% | 8
Cc1ccc(S(=O)(=O)Oc2ccc3c(c2)O/C(=C\c2cccnc2)C3=O)cc1 | -6% | 27%[38.3 µM] | 2 | -25% | -6% | -2
O=C(CSc1nnc(-c2ccco2)n1Cc1ccccc1)NCc1ccccc1 | · | 3% | 200 | -19% | 2% | 3
CC(=O)OCCNc1cc(N2CCN(C)CC2)c2noc3c2c1C(=O)c1ccccc1-3 | · | 53% | -93* | -12% | -1% | 42
CC(C)CN1CC2(CCN(C(=O)c3csnn3)CC2)C1 | 12% | 16% | · | -3% | -1% | ·
COc1ccc(S(=O)(=O)N(CCc2ccccc2)CC(=O)N/N=C/c2ccc3c(c2)OCO3)cc1 | · | 3% | 55 | 22µM* | -3% | ·
SMILES | ALOX15B inhib | IMPase Li inh | PNC inhibitor | HPGD inh | ALOX12 inhib | IMPase inh
COc1ccc(C(C)(C)C)cc1NC(=O)Nc1ccc2c(c1)OCO2 | · | 11% | 1 | -13% | -5% | 5
COCCOC(=O)c1[nH]c2c(c1C)C(=O)CC(c1cccs1)C2 (stereo not drawn) | · | -3% | · | · | · | ·
CC(C)Oc1ccc(C(CC(=O)NCc2ccco2)c2ccccc2)cc1 (stereo not drawn) | -9% | 37%[38.3 µM] | 38 | 11µM* | 0% | 3
Cc1ccc(S(=O)(=O)Nc2cc(Cl)c(O)cc2C)cc1 | -14% | 9%[38.3 µM] | 20 | 0% | -24% | -4
C=CCNS(=O)(=O)c1nc(C)c(Cl)c(C)c1C#N | 4% | 15%[38.3 µM] | -85* | -13% | 2% | -14
CCOC(=O)c1c(NC(=O)CSc2nnnn2-c2ccc(OC)cc2)sc(C)c1C | ? | 38%[38.3 µM] | -6 | 2.8µM* | -16% | -2
Cc1cc2cc(CNS(=O)(=O)c3ccc4ccccc4c3)ccc2n1C | -8% | -5%[38.3 µM] | -102* | -16% | 3% | -15
COc1ccc(/C=C/CN2CCC(CO)(Cc3ccccc3Cl)CC2)cc1 | · | 24% | · | · | · | ·
CC(C)C(NC(=O)CSCc1ccc([N+](=O)[O-])cc1)C(C)C | · | 7% | 13 | 10µM* | -2% | ·
COc1cc(C(=O)O)ccc1O | · | 2% | 12 | -7% | 0% | ·
c1ccc(OCc2nn3c(Cn4nnc5ccccc54)nnc3s2)cc1 | -19% | 25%[38.3 µM] | -13 | 8.9µM* | -3% | -9
CCCNS(=O)(=O)c1ccc(OCC(=O)N2CCN(c3ccccc3)CC2)cc1 | · | 3% | · | · | · | ·
CC(C)Cc1nc2oc3c(NCC4CCCO4)ncnc3c2c2c1CCC2 (stereo not drawn) | 8% | 4%[38.3 µM] | -100* | -8% | -3% | -1
CCCCn1c(SCC2CCCO2)nc2cc(S(N)(=O)=O)ccc21 (stereo not drawn) | -1% | 23%[38.3 µM] | -26 | -1% | 3% | 4
Cc1ccc(CCNC(=O)NC(C)(C)C)cc1 | -1% | 21%[38.3 µM] | -13 | -6% | 2% | 14
CC(=O)c1sc(NC(=O)c2ccc(Cn3cc(Br)cn3)o2)nc1C | 0% | -2%[38.3 µM] | 15 | -9% | -1% | -5
CCCCCNC1=CC(=O)CC(c2ccccc2)C1 (stereo not drawn) | -7% | -4%[38.3 µM] | -84* | -20% | 2% | -5
COc1ccc(C2CC(=O)N3CN(c4ccc(C)c(Cl)c4)CSC3=C2C#N)cc1OC (stereo not drawn) | 25µM* | ? | 14 | ? | ? | -16
Clc1ncnc2scc(C3COc4ccccc4O3)c12 (stereo not drawn) | · | 20% | -17 | 28µM* | 1% | -1
c1cn(CCCNc2ncnc3nc[nH]c23)cn1 | 13% | 24%[38.3 µM] | -112* | -3% | -2% | -2
CC1CCN(C(=O)CN2C(=O)c3cccc4cccc(c34)C2=O)CC1 | · | 4% | · | · | · | ·
CC(=O)c1c(N2CCOCC2)nc(=O)n(-c2ccccc2)c1C | 5% | 0%[38.3 µM] | -80* | -8% | 5% | -6
Cc1noc(C)c1COc1cccc(C(=O)NCc2ccccc2Cl)c1 | 10% | 23%[38.3 µM] | ? | 16µM* | -10% | 3
COc1ccc(/C=C(\C#N)C(=O)N2CCOCC2)cc1Br | -20% | 2%[38.3 µM] | 34 | 16µM* | -1% | 2
COc1cc(CNc2ccc(N3CCN(C(C)=O)CC3)cc2)ccc1OCc1ccccc1 | · | 23% | · | · | · | ·
CCSc1nnc(NC(=O)CSc2nnc(C)c(=O)n2N)s1 | · | -8% | · | · | · | ·
